An excerpt weighted towards active compounds, which were near 2.6% of everything screened.
Luciferase inh – blocks Photinus pyralis firefly luciferase activity | P08659 | purified firefly luciferase, luminescence, 8 min | actives 2.2% (n = 72,000) | Potency, µM (series often up to 57.1 µM), most hits filed as inhibitors | AID 411; note: nearly all actives have a fitted effect of over 40% in size
Target sequence (P08659 whole entry, looked up): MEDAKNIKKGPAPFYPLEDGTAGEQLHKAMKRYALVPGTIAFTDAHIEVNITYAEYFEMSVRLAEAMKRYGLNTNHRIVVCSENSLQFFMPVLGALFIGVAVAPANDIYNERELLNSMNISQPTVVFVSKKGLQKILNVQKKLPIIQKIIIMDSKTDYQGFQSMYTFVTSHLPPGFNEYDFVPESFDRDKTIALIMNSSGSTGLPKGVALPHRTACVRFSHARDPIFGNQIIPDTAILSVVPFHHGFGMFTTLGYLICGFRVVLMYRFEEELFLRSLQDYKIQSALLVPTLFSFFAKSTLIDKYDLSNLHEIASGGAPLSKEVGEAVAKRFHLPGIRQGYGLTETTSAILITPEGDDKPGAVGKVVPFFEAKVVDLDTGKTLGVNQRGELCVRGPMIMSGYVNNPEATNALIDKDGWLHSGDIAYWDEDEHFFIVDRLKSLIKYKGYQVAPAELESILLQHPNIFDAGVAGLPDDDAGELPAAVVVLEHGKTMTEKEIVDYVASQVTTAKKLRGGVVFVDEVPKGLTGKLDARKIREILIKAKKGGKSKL
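Firefly luciferase (PKLight detection mix) with 10 uM ATP in pH 7.2 imidazole buffer (KCl, MgCl2, Tween 20, BSA). Compounds tested across a concentration series (qHTS). Luminescence read after 8 min at ambient temperature.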
Bst PK mod – modulators of Bacillus stearothermophilus pyruvate kinase. purified pyruvate kinase, luminescence ATP production; ribose 5-phosphate activator present at AC10. Potency, µM. actives 1.2% (n = 51,000). AID 361; in the data active = potency below about 11 µM; inconclusive = mostly about 12 µM to 25 µM;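 the screen sought inhibitors and activators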
HBB splice mod – alters splicing of the hemoglobin beta chain | HBB splicing reporter cell assay, activation; EGFP reporter with mutant IVS2-654 intron; response scale: normalised to 500 nM splice-correcting PNA | Potency, µM (highest dose often 46.1 µM), most hits filed as activators | AID 925 | actives 0.06% (n = 65,000)
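HeLa cells stably expressing EGFP interrupted by mutant beta-globin intron 2 (IVS2-654), 500/well in 2% FCS. Treated with compound for 2 days at 37C. Splicing correction scored as total well GFP intensity (488 nm excitation, 500-520 nm emission); 500 nM antisense PNA served as control.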
GFP derepression – derepresses silenced GFP locus in mouse C127i cells; mouse C127i GFP locus derepression, cytometry, 30 h; Potency, µM (highest dose often 46.1 µM); actives 0.09% (n = 68,000)
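Murine C127i mammary cells carrying a silenced, stably integrated CMV-driven GFP reporter were treated with compound for 30 hours at 37 C. After PBS washes, GFP-positive cells were counted by laser-scanning microplate cytometry.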
UbGFP stabilizer – inhibits proteasome, raising ubiquitin-GFP reporter fluorescence. Ubiquitin-GFP reporter cells, proteasome inhibition, GFP fluorescence; response scale: untreated = 0%, 10 µM MG-132 = 100%. Potency, µM (titrated, usually from 45.9 µM), hits mostly activators. 67,000 tested, under 10 active. AID 526; active = well fitted activation curve with a large enough effect, not every such curve was filed as active; inconclusive = small, poorly fitted or top-dose-only effect, or another doubt; inactive = no such curve, though single readings can be large or run the other way
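GFP accumulation read-out: laser plate cytometry counting ubiquitin(G76V)-GFP-expressing U2OS cells after 4 hr compound exposure at 37 °C. Titrations spanned 46 uM to 2.9 nM; 0% = basal, 100% = 10 uM MG-132; concentration-response curves fitted.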
Numbers stand for hits; n = inactive; u = inconclusive; x = no result shown; [ ] = remark or other dose. Unless noted, calls come from the whole dose curve; as a rule, active = well fitted curve in the direction sought with a large enough effect; inconclusive = small, poorly fitted or top-dose-only effect, or another doubt; inactive = no such curve, though single readings can be large; an effect the other way counts as inactive or inconclusive.

SMILES | Luciferase inh | Bst PK mod | HBB splice mod | GFP derepression | UbGFP stabilizer
O=c1cnc2cncnc2n1Cc1ccc(F)cc1 | n[11.4 µM] | x | n | n[9.22 µM] | n
CCN(CC)C[C@@H](O)c1ccc2ccc3ccccc3c2c1 | n[11.4 µM] | x | n[9.22 µM] | u | n[9.17 µM]
COc1ccc(-n2c(=O)c(-c3cc(F)cc(F)c3)nc3cnc(N(C)C)nc32)cc1 | n[11.4 µM] | x | n | u | n
N#Cc1nc(-c2ccc(OCc3ccccc3Cl)cc2)oc1NCCCn1ccnc1 | n | 2.62 | n[0.369 µM] | n | n
C=CC1=C(C)C2=NC1=CC1=NC(=CC3=NC(=CC4=NC(=C2)C(C)=C4CCC(=O)O)C(CCC(=O)O)=C3C)C(C=C)=C1C.[Zn] | n | x | x | n | n
CCN(CC)C(=O)c1csc(Nc2ccc(C)cc2)n1 | n | n | n | n | n
CC(C)C(=O)Nc1ccc(NC(=O)c2cc3ccccc3o2)cc1 | n | n | n | n | n
Cc1cc(C)c(C(=O)COC(=O)Cn2cnnn2)cc1C | n | n | n | n | n
Cc1ncsc1C(=O)Nc1nc2c(s1)CCCC2 | 20µM | n | x | n | n
Cc1nc2cnc(N(C)C)nc2n(C2CC2)c1=O | n[11.4 µM] | x | n | n[9.22 µM] | n
O=C(Nc1cccc(Cn2cccn2)c1)c1cc2c(s1)CCCC2 | 13µM | n | n | n | n
O=C(NCc1cccnc1)c1c[nH]c2cc3c(cc2c1=O)OCCO3 | 13µM | n | n | n | n
CCCCCCCCCCCCC1CO1 (centres undefined) | x | x | n | x | x
CCC(C)C(=O)N1CCc2cc(-c3csc(N)n3)ccc21 (centres undefined) | 10µM | 8.1 | x | n | n
Clc1ccc(-c2nnc(-c3ccco3)o2)cc1 | n | 4 | n | n | n
CC(C)(C)c1ccc(C(=O)Nc2cnccn2)cc1 | 4µM | 5.6 | n | n | n
FC(F)(F)c1ccccc1Cl | x | x | n | x | x
Cc1oc(-c2ccccc2)cc1C(=O)Nc1cccc(C(=O)O)c1 | n | n | n | n | n
COc1cc(OC)c(/C=C2/C(=O)Nc3ccccc32)c(OC)c1 | n | x | n | n | n
COc1ccccc1NC(=O)CSc1nnc(-c2ccccn2)n1Cc1ccco1 | n | x | n | n | n
Cn1c(SCc2ccc(C#N)cc2Cl)nc2ccccc21 | 16µM | x | n | n | n
CCOC(=O)OCC1OC(c2ccccc2)C=CC1OC(=O)OCC (centres undefined) | x | x | n[9.22 µM] | x | x
Cc1cccc(-c2nnc(-c3ccc(N)cc3)o2)c1 | 12.6µM | 8.96 | n | n | n
Cc1ccc(OCc2nc(-c3ccccc3)no2)c(C)c1 | 16µM | x | n | n | n
Cn1cccc1-c1nc2ccc(NC(=O)c3ccccc3)cc2[nH]1 | n | x | n | n | n
SMILES | Luciferase inh | Bst PK mod | HBB splice mod | GFP derepression | UbGFP stabilizer
Cn1c(SCc2nc3ccccc3s2)nnc1-c1cccs1 | n | n | n | n | n
Cc1ccc(Nc2nc(C3CC3)cs2)cc1 | 7.9µM | x | n | x | n
COc1cccc(-c2cc(C(=O)N3CCCCCC3)no2)c1 | 7.94µM | x | n | n | n
Cc1c(O)nc(SC2CC(=O)N(c3ccccc3)C2=O)[nH]c1=O (centres undefined) | n | n | n | n | n
O=C(Nc1nc(-c2nc3ccccc3s2)cs1)C1CC1 | 5µM | x | n | x | n
CCc1ccccc1 | x | x | n | x | x
CC(C)(C)n1cnc2cc(NS(=O)(=O)c3ccc(Br)cc3)ccc21 | n | 2.5 | x | n | x
CC(C)n1c(-c2ccc(N(C)C)cc2)nc2ccccc21 | 13µM | x | n | n | n
CO[C@@H]1COC(=O)C/C=C\[C@@H](C)[C@H](OC)COC(=O)[C@H](COCc2ccccc2)NC(=O)C/C=C\[C@H]1C | n[11.4 µM] | x | n[9.22 µM] | x | x
CCOc1cccc(-c2nc3cc(C)ccc3o2)c1 | 7.94µM | x | n[9.22 µM] | n | n
O=C(CC(Nc1ccc(F)cc1)C(=O)O)c1ccccc1 (centres undefined) | 7.94µM | u | n | n | n
c1ccc(CN2CCN(c3nc(-c4ccccc4)nc(-n4ccnc4)n3)CC2)cc1 | n | 4.4 | n | n | n
O=C(c1ccc(N2CCOCC2)cc1)c1cccs1 | 10µM | u | x | n | n
Cc1ccc2nc3c(cc2c1)c(NC(=O)c1cccnc1)nn3C | 13µM | n | n | n | n
Cc1ccco1 | x | x | n | x | x
O=C(COC(=O)c1cc2ccccc2o1)c1ccccc1 | 13µM | x | n[0.0738 µM] | n | n[9.17 µM]
Cc1ccc(-c2nnc(-c3ccc4ccccc4c3)o2)cc1 | n[11.4 µM] | x | n[9.22 µM] | n[9.22 µM] | n[9.17 µM]

Compound activity as filed in PubChem BioAssay.
